ClpP mod: qHTS Assay for Activators of ClpP. ATP-dependent Clp protease proteolytic subunit (Bacillus subtilis (strain 168)), P80244. purified B. subtilis ClpP, FRET peptide cleavage, 20 min. Potency, µM (doses to about 57.5 µM), inactives show at the top dose activity change, negative = active. 340,000 compounds, 1.9% hits. AID 651965, 2013; active = well fitted falling curve with a large enough effect; inconclusive = small, poorly fitted or top-dose-only effect; inactive = no such curve, though single readings can be large or run the other way; note: potency is the fitted concentration of half-maximal effect; the source files actives as falling curves though it sought activators and does not explain the sign; nearly all actives have a fitted effect of over 65% in size
Target sequence (P80244 whole entry, looked up): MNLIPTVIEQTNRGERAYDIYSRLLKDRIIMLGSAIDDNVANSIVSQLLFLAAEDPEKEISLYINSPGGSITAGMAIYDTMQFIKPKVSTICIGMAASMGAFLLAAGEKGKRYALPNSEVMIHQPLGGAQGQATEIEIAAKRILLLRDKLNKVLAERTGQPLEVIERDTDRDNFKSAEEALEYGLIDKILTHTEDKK
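Purified B. subtilis ClpP, 10 microg/mL final in Tris/HCl pH8 with KCl, BSA, glycerol and Tween-20, cleaved an Abz/nitrotyrosine-quenched decapeptide. Fluorescence (ex 320, em 430) was read at 0 and 20 min at room temperature. Delta was normalized to 5.8 microM ADEP and DMSO/no-enzyme controls.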
HEK293 tox: qHTS of GLP-1 Receptor Inverse Agonists: Cytotox Screen; AID 624418, 2012; 410,000 compounds, 0.13% hits; HEK293 cAMP-luciferase reporter cells, luminescence, 24 h; Potency, µM (series often up to 38.3 µM), for the others: top-dose activity change, negative = inhibition, usual class: inhibitors;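 note: loss of luciferase light is scored as toxicity; potency is the fitted concentration of half-maximal effect; % is set by controls: 0 for no effect and ±100 for the full control effect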
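MLSMR compounds, 24 hr on cells at 37 deg C/5% CO2; luminescence after luciferase reagent (12 min RT). Inhibition counted as the undesired cytotoxic outcome.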
GLP-1R agonist: qHTS of GLP-1 Receptor Agonists | Glucagon-like peptide 1 receptor (Homo sapiens), P43220 | HEK293 GLP-1R CRE-luciferase, luminescence, 4-6 h; cells express a hypersensitive GLP-1R form | Potency, µM (doses to about 45.6 µM), inactives show at the highest dose activation, usual class: activators | 380,000 compounds, 0.007% hits | AID 624172, 2012; note: potency is the fitted concentration of half-maximal effect; % of control where 0% means no effect
Target sequence (P43220 whole entry, looked up): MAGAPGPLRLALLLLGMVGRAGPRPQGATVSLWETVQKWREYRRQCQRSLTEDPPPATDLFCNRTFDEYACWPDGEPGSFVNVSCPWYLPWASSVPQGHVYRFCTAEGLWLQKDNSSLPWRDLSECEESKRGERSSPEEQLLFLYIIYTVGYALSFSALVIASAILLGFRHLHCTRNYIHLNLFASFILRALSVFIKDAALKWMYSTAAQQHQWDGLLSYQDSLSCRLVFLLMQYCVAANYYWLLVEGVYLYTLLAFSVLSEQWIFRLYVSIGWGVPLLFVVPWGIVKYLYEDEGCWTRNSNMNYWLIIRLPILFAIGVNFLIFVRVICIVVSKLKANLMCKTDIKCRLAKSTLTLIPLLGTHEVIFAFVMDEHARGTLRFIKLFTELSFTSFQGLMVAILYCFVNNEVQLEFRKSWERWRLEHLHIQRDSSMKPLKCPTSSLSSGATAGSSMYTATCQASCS
GLP1R inv ag: qHTS of GLP-1 Receptor Inverse Agonists (Inhibition Mode) | Glucagon-like peptide 1 receptor (Homo sapiens), P43220 | HEK293 GLP-1R CRE-luciferase, luminescence, 24 h; GLP-1R form is constitutively active | Potency, µM (titrated, usually from 38.3 µM), for the others: at the highest dose activity change, negative = inhibition, most hits filed as inhibitors | 410,000 compounds, 1.6% hits | AID 624417, 2012; note: potency is the fitted concentration of half-maximal effect; % is set by controls: 0 for no effect and ±100 for the full control effect; nearly all actives have a fitted effect of over 55% in size
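Luminescence readout: a drop in cAMP-driven luciferase signal flags inverse agonism at a constitutively active GLP-1R stably expressed in HEK293. Compound exposure lasted 24 hr at 37 deg C, 5% CO2.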
LDHA block: qHTS assay for inhibitors of human lactate dehydrogenase. purified LDHA, NADH/diaphorase-resazurin fluorescence; hits give low values. activity change, % (values are at about 110 or 230 µM). 480,000 compounds, 0.15% hits; in the data active = activity change below about -30%; inconclusive = mostly about -25% to -30%;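 note: plate controls were DMSO wells for no effect and wells without enzyme for full effect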
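Human LDH5 at 2 nM final in Tris HCl pH 7.4 with 0.06 mM NADH and 0.2 mM pyruvate, reacted 5 minutes at room temperature. Remaining NADH coupled via diaphorase/resazurin; resorufin fluorescence read at 0 and 20 minutes, normalized to enzyme-free and DMSO wells.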
p53 reactivator: qHTS assay for re-activators of p53 using a Luc reporter | H1299 p53-A138V BP100-luciferase reporter, luminescence, 24 h | Potency, µM (doses to about 92.2 µM), without a hit: at the highest dose activity change, positive = activation, most hits filed as activators | 320,000 compounds, 0.063% hits | AID 504706, 2011; note: potency is the fitted concentration of half-maximal effect; % of control where 0% means no effect; nearly all actives have a fitted effect of over 45% in size
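p53-null H1299 cells stably carrying temperature-sensitive p53-A138V and a BP100-luciferase reporter were pinned with compounds (4-point, 1:5 series) and held 24 hrs at 37 deg C. Luminescence was read 10 min after detection reagent.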
Starred values were filed as active, the others as inactive; u = inconclusive; x = no result given. Only some compounds are listed: those with a hit (about 2.9% of all), similar ones and a draw of the others. Unless noted, calls come from the whole dose curve; as a rule, active = well fitted curve in the direction sought with a large enough effect; inconclusive = small, poorly fitted or top-dose-only effect, or another doubt; inactive = no such curve, though single readings can be large; an effect the other way counts as inactive or inconclusive.

SMILES	ClpP mod	HEK293 tox	GLP-1R agonist	GLP1R inv ag	LDHA block	p53 reactivator
Cc1ccccc1Nc1c(-c2ccc(Br)o2)nc2ccc(Cl)cn12	28µM*	-10%	x	u	-3	x
COc1ccc(C2CC(=O)C(C)C(c3ccc(OC)cc3)N2)cc1 (centres undefined)	x	x	x	x	3	x
O=C(/C(=C/c1cccc(O)c1)c1nc2ccccc2s1)c1ccccc1	x	x	x	x	-7	x
CCCOc1ccc(Br)cc1C1C(C(=O)OCC)=C(C)Nc2nnnn21 (centres undefined)	x	x	x	x	21	x
O=C(N/N=C(/CC(=O)c1cccs1)C(F)(F)F)c1ccc(O)cc1	1%	-29%	4%	u	2	4%
CCOC(=O)c1c(NC(=O)c2cccc(N3C(=O)CCC3=O)c2)sc(C)c1C	-9%	6%	-5%	1%	-6	-6%
CC1(C)CC(NC2C3CC4CC(C3)CC2C4)CC(C)(C)N1 (centres undefined)	x	u	6%	3.2µM*	1	-1%
Cc1oncc1-c1cn2ccccc2n1	25µM*	-10%	-7%	17%	-3	5%
Cc1cc2c(s1)c1cnn(Cc3ccccc3F)c(=O)c1n2C(C)C	x	x	x	x	-4	x
NNC(=O)c1cccc(S(=O)(=O)Nc2cccc(C(F)(F)F)c2)c1	2%	7%	0%	-6%	-2	-4%
Cc1ccc2nc(C(O)C(O)c3nc4ccc(C)cc4[nH]3)[nH]c2c1 (centres undefined)	u	-2%	5%	0%	4	14%
N#C/C(=N\Nc1c(Cl)cccc1Cl)C(=O)NN	16µM*	-30%	-32%	7%	0	23%
S=C(CSc1ccccc1)Nc1cccc2ccccc12	-4%	u	-1%	6.3µM*	6	x
CC(=O)c1cccc(OC(=O)c2ccccc2)c1	14µM*	-15%	1%	20%	0	x
CC(Oc1ccc(S(=O)(=O)N2CCCC2)cc1[N+](=O)[O-])C(=O)N(C)c1ccccc1 (centres undefined)	-17%	7%	-2%	0%	-3	5%
CNC(=O)c1cn(-c2ccc(Cl)cc2)c(=O)c2ccccc12	x	-19%	3%	-14%	-6	2%
C[C@H](NC(=O)Nc1ccc2c(c1)OCCO2)C(=O)O	-4%	22%	-1%	0%	-1	2%
COc1cccc(CNCc2cc(OC)cc(OC)c2)c1	-1%	-5%	7%	-20%	-16	5%
O=C(NCC1CCCO1)c1ccc2c(c1)N(Cc1ccc(Cl)cc1)CCS2 (centres undefined)	4%	-17%	8%	10µM*	9	x
COc1ccc(-c2nc3nc(C)cc(C)n3n2)cc1	16µM*	7%	-1%	27%	-2	u
COC(C(=O)C(O)C(C)O)C1Cc2cc3cc(OC4CC(OC5CC(O)C(O)C(C)O5)C(O)C(C)O4)c(C)c(O)c3c(O)c2C(=O)C1OC1CC(OC2CC(OC3CC(O)C(OC)C(C)O3)C(O)C(C)O2)C(O)C(C)O1 (centres undefined)	5%	141%	-10%	-69%	25	x
COc1cc(C(=O)N/N=C/c2ccc3c(c2)c2ccccc2n3C)ccc1O	28µM*	u	-13%	u	-7	-2%
CC(=O)C1=C(C)NC(SCC(=O)Nc2nccs2)=C(C#N)C1c1ccccc1Cl (centres undefined)	28µM*	281%	9%	u	-4	-4%
O=c1c(Cl)c(N2CCOCC2)cnn1-c1ncc(C(F)(F)F)cc1Cl	x	14%	2%	9%	-5	0%
Cc1ccc2nc(SCC(=O)NCCc3ccccc3)nc(=O)n2c1	28µM*	0%	-2%	7%	-8	5%
SMILES	ClpP mod	HEK293 tox	GLP-1R agonist	GLP1R inv ag	LDHA block	p53 reactivator
COc1ccccc1N(Cc1ccccc1)S(=O)(=O)c1cccc(C(=O)N2CCCCC2)c1	1%	-9%	0%	u	4	-6%
COc1ccc(CN(C)C(=O)C(Cc2ccccc2)NC(=O)c2ccccc2)c(OC)c1OC (centres undefined)	-2%	-9%	2%	u	-8	x
COc1ccc(-c2nnc(-c3cc4c(ccc5ccccc54)oc3=O)o2)cc1	u	2%	-8%	9%	-2	u
CCN(CC(=O)Nc1ccccc1C(F)(F)F)C(=O)CCc1nc2sc3c(c2c(=O)[nH]1)CCCC3	16µM*	18%	-4%	15%	-10	0%
CCN(CC)S(=O)(=O)c1ccc2c(c1)c(=O)c(C(=O)N1CCN(c3ccccc3OC)CC1)cn2C	0%	3%	1%	-17%	2	x
COCCCNC(=O)CC(NS(=O)(=O)c1ccc(OC)cc1)c1ccc(OC)cc1 (centres undefined)	22µM*	-1%	-2%	0%	-2	9%
Cn1c2ccccc2c2cc(/C=N/NC(=O)c3cc(O)cc(O)c3)ccc21	4%	-2%	5%	u	-2	-11%
N/C(=N\OC(=O)COc1ccc(Br)cc1Cl)c1ccccn1	-2%	65%	-6%	10µM*	-1	u
COCCCn1c(-c2ccc(OC)cc2)nc2c1c(=O)[nH]c(=O)n2Cc1ccccc1	x	12%	10%	9%	-1	1%
CC(=O)Oc1ccc(Cl)cc1CN(C(C)=O)C1CCCCC1	x	-8%	6%	8.9µM*	-2	x
COc1ccc(OCC(=O)Nn2c(-c3cccc(OC)c3)nc3ccccc3c2=O)cc1	-3%	8%	7%	4%	-5	-5%
CCN1CCCC1CNC(=O)c1ccc2c(=O)n(CCOC)c(=O)[nH]c2c1 (centres undefined)	32µM*	-5%	-11%	-11%	2	0%
Cc1ccc(-c2cc3nc(-c4ccc(Br)cc4)cc(N)n3n2)cc1	28µM*	6%	-14%	-20%	-8	4%
COc1cc(SC)ccc1C(=O)OC(C(=O)c1ccccc1)c1ccccc1 (centres undefined)	x	x	x	x	-33*	x
CCOc1ccc(CNC(c2ccccc2)c2ccccc2)cc1	x	3%	10%	7.1µM*	-1	u
Oc1ccc(Cl)cc1-c1cc(-c2ccco2)[nH]n1	u	u	-28%	10µM*	21	14%
Cc1cccc(OCc2nc(-c3ccccn3)n[nH]2)c1	2%	u	16%	u	2	x
c1ccc(CN2CCN(c3cnc4ccccc4n3)CC2)cc1	-9%	3%	u	10%	-4	19%

Compound activity (PubChem BioAssay)
